Results reported in PubChem BioAssay (NCI).
Where “and” joins values, the source holds several entries; their conditions need not be identical. Equal entries are not always repeated. About 83,000 compounds went through this panel and 20% of them were active in at least one assay; those are over-represented in the sample as a whole.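 Each cell line was grown in a 96-well plate and treated with one concentration of compound for 48 hours. Values below 10 were considered active.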 The source holds several records for some structures; these can differ, active in one and inactive in another. Calls of active or inactive are those of the source.

What was measured:
Experiment in all cases: NCI-60 one-dose screen, 48 h (100 = growth as untreated, 0 = no growth, -100 = all killed)
Details in all cases: 10 µM unless noted
NCI-H23 lung = tested on: NCI-H23 lung
HOP-62 NSCLC = tested on: HOP-62 NSCLC
NCI-H460 lung = tested on: NCI-H460 lung
HOP-92 NSCLC = tested on: HOP-92 NSCLC
NCI-H522 lung = tested on: NCI-H522 lung
A549/ATCC NSCLC = tested on: A549/ATCC NSCLC
786-0 renal = tested on: 786-0 renal
COLO 205 colon = tested on: COLO 205 colon
NCI-H322M lung = tested on: NCI-H322M lung
NCI-H226 lung = tested on: NCI-H226 lung

Structure (SMILES) | growth (NCI-H23 lung) | growth (HOP-62 NSCLC) | growth (NCI-H460 lung) | growth (HOP-92 NSCLC) | growth (NCI-H522 lung) | growth (A549/ATCC NSCLC) | growth (786-0 renal) | growth (COLO 205 colon) | growth (NCI-H322M lung) | growth (NCI-H226 lung)
NC(=Nc1nc(-c2ccccn2)cc2ccccc12)c1ccccn1 | -90.1% (active) | 8.21% (active) | 1.13% (active) | -2.84% (active) | 36.3% (inactive) | -54.2% (active) | 3.78% (active) | 6.29% (active) | – | –
Cc1nn(CCO)c(C)c1N=[N+]([O-])c1c(C)nn(CCO)c1C | 87% (inactive) | 88.1% (inactive) | 76.3% (inactive) | -47.7% (active) | -78% (active) | 50.5% (inactive) | -82.3% (active) | -85.6% (active) | 98.5% (inactive) | –
CC(C)(C)c1ccc(O)c(Br)c1 | 93.6% (inactive) | 107% (inactive) | 95.6% (inactive) | 98.2% (inactive) | 119% (inactive) | 107% (inactive) | 100% (inactive) | 105% (inactive) | 101% (inactive) | –
O=C1C=C(Cl)C(=O)c2ccccc21 | 99.6% (inactive) | 84.5% (inactive) | 101% (inactive) | – | 11% (inactive) | – | 110% (inactive) | 93.2% (inactive) | 88.8% (inactive) | –
Oc1ccccc1N=Cc1ccccc1 | 64.2% (inactive) | 99.1% (inactive) | 94.4% (inactive) | 102% (inactive) | – | 98.2% (inactive) | – | 125% (inactive) | 87.5% (inactive) | –
CC1(C)CCCC2=C1C(=O)N(SC(Cl)(Cl)Cl)C2=O | 101% (inactive) | 98.2% (inactive) | 109% (inactive) | 89.5% (inactive) | -73.2% (active) | 92.6% (inactive) | 95% (inactive) | 69.8% (inactive) | 101% (inactive) | –
Cc1ccc2c(c1)sc(-c1ccc(N(C)C)cc1)[n+]2C | – | 1.81% (active) | -25.7% (active) | -38.6% (active) | 8.21% (active) | 26.6% (inactive) | 7.31% (active) | -83% (active) | 12.7% (inactive) | 17.8% (inactive)
COC(=O)C(=[N+]=[N-])C(=O)c1ccc([N+](=O)[O-])o1 | 77.6% (inactive) | 89.7% (inactive) | 94% (inactive) | 83.1% (inactive) | -61.8% (active) | 65.2% (inactive) | 107% (inactive) | 23% (inactive) | – | –
O=[N+]([O-])c1ccc([I+]c2ccccc2)cc1 | -55.1% (active) | -67.6% (active) | 4.38% (active) | 60.5% (inactive) | – | -71.6% (active) | -15.4% (active) | -84.3% (active) | 67.4% (inactive) | –
O=C(c1ccccc1)c1ccc(O)c2ncccc12 | 19.9% (inactive) | 38.6% (inactive) | 13.7% (inactive) | 49.6% (inactive) | – | 30.2% (inactive) | 31.6% (inactive) | 104% (inactive) | 44.6% (inactive) | –
COC(=O)[C@]1(C)CCC[C@]2(C)c3ccc(C(C)C)cc3C(=O)[C@@H](Br)[C@@H]12 | 90.3% (inactive) | 94.3% (inactive) | 106% (inactive) | 82.6% (inactive) | 80.8% (inactive) | 90.1% (inactive) | 94.8% (inactive) | 106% (inactive) | 118% (inactive) | –
Cc1cc2cccnc2c2ncccc12 | 18.7% (inactive) | 12% (inactive) | 0.789% (active) | 44.6% (inactive) | 22.1% (inactive) | 12.3% (inactive) | 18.9% (inactive) | 9.8% (active) | 40.4% (inactive) | –
CC1CC(C)(C)OB(OC(C)CC(C)(C)OB2OC(C)CC(C)(C)O2)O1 (stereo not given) | 93% (inactive) | 91.6% (inactive) | 111% (inactive) | 101% (inactive) | 81.6% (inactive) | 93.8% (inactive) | 98.4% (inactive) | 93.8% (inactive) | 102% (inactive) | –
S=C=Nc1ccc(N2CCOCC2)cc1 | 92.1% (inactive) | 89.6% (inactive) | 99.8% (inactive) | – | – | 89.8% (inactive) | 89.8% (inactive) | 97.4% (inactive) | 96.1% (inactive) | –
Cc1cc(C(=O)c2ccc(Cl)cc2)ccc1O | 102% (inactive) | 85.7% (inactive) | – | 104% (inactive) | 72.5% (inactive) | 91.8% (inactive) | 79.7% (inactive) | 122% (inactive) | 103% (inactive) | –
Oc1ccc2c(c1)CCc1ccccc1-2 | 108% (inactive) | 83.3% (inactive) | 106% (inactive) | 97.4% (inactive) | 100% (inactive) | 98.1% (inactive) | 88.1% (inactive) | 106% (inactive) | 110% (inactive) | –
COc1cc(/C=C/C(=O)CC(=O)/C=C/c2ccc(O)c(OC)c2)ccc1O | 21.1% (inactive) | 40.9% (inactive) | 47.4% (inactive) | 71.9% (inactive) | -22.5% (active) | 63.8% (inactive) | 16.7% (inactive) | 86.3% (inactive) | 78.3% (inactive) | –
COc1ccc(C(Cn2ccnc2)Sc2ccc(Cl)c(Cl)c2)cc1 (stereo not given) | 82.8% (inactive) | 85.5% (inactive) | – | 50.7% (inactive) | 60.2% (inactive) | 88.1% (inactive) | 77.8% (inactive) | 87.6% (inactive) | 91.3% (inactive) | –
OC(c1cc(-c2ccc(C(F)(F)F)cc2)nc(C(F)(F)F)c1)C1CCCCN1 (stereo not given) | 23.4% (inactive) and -44.7% (active) and 62.5% (inactive) | -69.8% (active) and -89.1% (active) and 57.1% (inactive) | -77.9% (active) and -77.2% (active) and -47.9% (active) | -18.8% (active) and -58.7% (active) and 36.3% (inactive) | -67.2% (active) and -80.1% (active) and 9.35% (active) | -43% (active) and -44.5% (active) and 35.6% (inactive) | -48.8% (active) and -82.2% (active) and 27% (inactive) | -90.1% (active) and -85.4% (active) and -79.8% (active) | 48.2% (inactive) and 29.8% (inactive) and 70.3% (inactive) | –
N#CCc1cccc2ccccc12 | – | 109% (inactive) | 108% (inactive) | 87.2% (inactive) | 91.6% (inactive) | 103% (inactive) | 109% (inactive) | 115% (inactive) | – | –
CCc1cnc2ccccc2c1/C=C/c1ccc(N(C)C)cc1 | – | 47.4% (inactive) | – | 60.1% (inactive) | 23.3% (inactive) | 33% (inactive) | 44% (inactive) | 41.5% (inactive) | 71.6% (inactive) | 74.5% (inactive)
COc1ccc2nc3cc([N+](=O)[O-])ccc3c(NNc3ccccc3)c2c1 | – | 37% (inactive) | 82.4% (inactive) | 14.8% (inactive) | 85% (inactive) | 95.2% (inactive) | -18.8% (active) | 99.8% (inactive) | 86.9% (inactive) | 63.8% (inactive)
O=C(c1ccc(O)c(Br)c1)c1ccc(O)c(Br)c1 | – | 102% (inactive) | 111% (inactive) | 101% (inactive) | 115% (inactive) | 109% (inactive) | 107% (inactive) | 112% (inactive) | – | 109% (inactive)
O=C(/C=C/C(Cl)(Cl)Cl)Nc1ccc(Cl)cc1 | – | 125% (inactive) | 115% (inactive) | 82.1% (inactive) | -51.6% (active) | 103% (inactive) | 109% (inactive) | 98.6% (inactive) | 126% (inactive) | 106% (inactive)
COc1cccc2c1C(=O)c1c(O)c3c(c(O)c1C2=O)C[C@@](O)(C(=O)CO)C[C@@H]3OC1CC(OC(C)=O)C(OC(C)=O)C(C)O1 (stereo not given in full) | – | -25.6% (active) | -56.2% (active) | -28.9% (active) | -34% (active) | -44.6% (active) | -17.3% (active) | -6.8% (active) | -12.8% (active) | -73.3% (active)
CCOc1ccc2c(c1)/C(=C\C=C\C1CC(C)C3CC(OCC)CCC3N1CC)CC(C)N2CC (stereo not given) | – | 11.6% (inactive) | 8.11% (active) | – | -19.3% (active) | 4.18% (active) | 10.3% (inactive) | -46.7% (active) | 4.18% (active) | 18.1% (inactive)
CCCCCCCCCCCCSC(=N)N | – | 58.3% (inactive) | -28% (active) | -22.4% (active) | – | 40.9% (inactive) | -37.7% (active) | -95.1% (active) | 68.7% (inactive) | 107% (inactive)
